Measured values as given in PubChem BioAssay.
Where “and” joins values, the source holds several entries; their conditions need not be identical. Identical values can stand only once. Calls of active or inactive are those of the source.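 How the source made its calls, unless noted: active means compounds whose cell count with miR-34 switched on is under 0.7 times the count with it off; inactive means the rest.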

Key:
[1] = tested on: Aerobactin synthetase IucA (Klebsiella pneumoniae); assay: inhibition of K. pneumoniae IucA enzyme – biochemical, Tocris library, absorbance (AID 1345561; call rule not given here;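 further: 100% = enzyme without compound and 0% = no enzyme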); settings: purified IucA enzyme assay, absorbance (OD) read-out; stronger effect = lower value;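 tested at 8 µM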
[2] = viability loss with induced miR-34 in A549 – imaging, A549 dox-inducible miR-34, nuclei and caspase counts, primary screen (AID 1347080); settings: A549 miR-34 inducible, Hoechst nuclei count, 48 h
[3] = galactose survival enhancers in mitochondrial complex I cybrids – cell-based, galactose medium, ATP luminescence, primary screen (AID 1645843;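 active means z-score of at least 1.8 in each of two replicates, scored against plate mean and spread of sample wells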;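 further: positive z means more ATP and so rescue of galactose-driven cybrid death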); settings: complex I mutant cybrid cells, 72 h, stronger effect = higher value
[4] = P. berghei load reduction in hepatocytes – cell-based, HepG2, luciferase luminescence, HepG2 viability, primary screen (AID 624349; in the data active means parasite load remaining mostly below about 12%, no sharp cut-off; inactive means mostly above about 10%;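 further: 100% = mean of DMSO negative control wells on the same plate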); settings: P. berghei liver stage in HepG2, luciferase luminescence, concentration not given here; parasite load remaining: stronger effect = lower value; viability: measured here: HepG2 viability without parasites
[5] = compounds altering circadian rhythm period length – cell-based, LOPAC library, luminescence reporter (AID 2774; call rule not given here;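 further: values are relative to mean of DMSO wells on each plate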); settings: circadian reporter cells, at 7 µM, actives lie on both sides
[6] = stronger effect = lower value, cell number ratio, induced over uninduced
[7] = measured here: relative caspase fold change +Dox/-Dox
[8] = measured here: total cells with miR-34 induction, stronger effect = lower value
[9] = measured here: total cells without miR-34 induction

SMILES | remaining activity [1] | fold change [2, 6] | fold change [2, 7] | cell count [2, 8] | cell count [2, 9] | z-score [3] | fold change ([2]; stronger effect = lower value) | parasite load remaining [4] | viability [4] [%] | period change [5]
CC(C(=O)OC1CC2CCC(C1)N2C)c1ccc(Br)cc1 (configuration not stated) | 87.5% (inactive) | 0.964 (inactive) | 0.964 | 8760 | 9090 | -0.795 (inactive) | – | – | – | –
CC(=O)[C@H]1CC[C@H]2[C@@H]3CCC4C[C@](C)(O)CC[C@]4(C)[C@H]3CC[C@]12C (some centres not stated) | 103% (inactive) | – | 1.5 | 8730 | 9490 | -0.285 (inactive) | 0.92 (inactive) | – | – | –
C[C@H](Cc1ccc(OCC(=O)O)cc1)NC[C@H](O)c1cccc(Cl)c1 | 121% (inactive) | 0.941 (inactive) | 0.725 | 7990 | 8500 | -0.27 (inactive) | – | – | – | –
Cn1c2c(c3ccccc31)CCNCC2 | 98.4% (inactive) | 0.896 (inactive) | 1.23 | 8130 | 9070 | -0.23 (inactive) | – | – | – | –
O=C(CCCN1CCC2(CC1)C(=O)N(Cc1cccc(F)c1)CN2c1ccccc1)c1ccc(F)cc1 | 109% (inactive) | 1.27 (inactive) | 1 | 1590 | 1250 | -1.2 (inactive) | – | – | – | –
O[C@H]1[C@H](O)[C@@H](O)CN2CC[C@H](O)[C@H]12 | 107% (inactive) | – | 1.02 and 1.4 | 4910 and 9170 | 5610 and 10000 | 0.34 (inactive) | 0.875 (inactive) and 0.917 (inactive) | – | – | –
CN(C)c1ccc(/C=C2\CCCN=C2c2cccnc2)cc1 | 94.5% (inactive) | 0.947 (inactive) | 1.33 | 8030 | 8480 | -0.4 (inactive) | – | – | – | –
Cc1nc(N)sc1CCN | 88.4% (inactive) | 0.919 (inactive) | 1.01 | 8020 | 8730 | 0.195 (inactive) | – | – | – | –
O=C1NC(=O)c2c1c1c3ccccc3n3c1c1c2c2ccccc2n1C1CCC3O1 | 103% (inactive) | 1.12 (inactive) | 1.11 | 5410 | 4820 | -0.395 (inactive) | – | 66.3% (inactive) | 60.2 | –
CCCCCOc1c(OC)ccc2cc(C(=O)NCc3ccc4c(c3)OCO4)c(=O)[nH]c12 | 107% (inactive) | 1.04 (inactive) | 1.43 | 5450 | 5260 | 0.125 (inactive) | – | – | – | –
CC(C)(C)NCC(O)COc1cccc2[nH]c(C#N)cc12 (configuration not stated) | 115% (inactive) | 0.911 (inactive) | 1.8 | 9030 | 9910 | 0.025 (inactive) | – | – | – | –
Cc1[nH]cnc1CCN | 109% (inactive) | 0.956 (inactive) | 1.94 | 10000 | 10500 | 0.125 (inactive) | – | – | – | –
CCCN(C/C=C/I)C1CCc2ccc(O)cc2C1 (configuration not stated) | 102% (inactive) | 0.904 (inactive) | 0.638 | 8360 | 9250 | -0.23 (inactive) | – | – | – | –
CN(C(=O)Cc1ccccc1)C(CN1CCCC1)c1ccccc1 (configuration not stated) | 116% (inactive) | 0.952 (inactive) | 0.864 | 8670 | 9110 | 0.03 (inactive) | – | – | – | –
CCCN[C@@H]1CCc2c(OC)cccc2[C@@H]1C | 99.1% (inactive) | 0.939 (inactive) | 1.14 | 8780 | 9360 | 0.12 (inactive) | – | – | – | –
O=C(O)/C=C/CO | 109% (inactive) | 0.992 (inactive) | 0.9 | 9440 | 9510 | -0.335 (inactive) | – | – | – | –
CCCN(CCC)[C@@H]1CCc2c(OC)cccc2[C@@H]1C | 103% (inactive) | 0.92 (inactive) | 0.674 | 8420 | 9160 | 0.925 (inactive) | – | – | – | –
Cc1cc(C)cc(C(=O)OC2CC3CCC(C2)N3C)c1 (configuration not stated) | 86.6% (inactive) | 0.914 (inactive) | 1.01 | 8100 | 8850 | -0.125 (inactive) | – | – | – | –
O=C1NC(=O)c2c1c1c3ccccc3[nH]c1c1[nH]c3ccccc3c21 | 93.4% (inactive) | – | 1.58 | 3660 | 4680 | -0.6 (inactive) | 0.78 (inactive) | 79.1% (inactive) | 159 | –
C[C@H](N)Cn1ccc2cc(F)c(Cl)cc21 | 103% (inactive) | 0.874 (inactive) | 1.05 | 7990 | 9140 | -0.575 (inactive) | – | – | – | –
CN1CCN(c2ccc3ccccc3n2)CC1 | 109% (inactive) | 0.923 (inactive) | 0.813 | 8930 | 9670 | -0.58 (inactive) | – | – | – | -0.045 h (inactive)
NC1(c2ccccc2Cl)CCCCC1=O (configuration not stated) | 88.2% (inactive) | – | 1.86 | 9020 | 10000 | 1.53 (inactive) | 0.898 (inactive) | – | – | –
